We go through 49 molecules from ChEMBL document CHEMBL3988442, “University of Dundee, Small-Polar-MMV Screening Library” (2021).

Out of some 48,000 compounds screened, about 13,000 (27%) showed an effect of 50% or more. The list shows a part of the results.

For this assay, the system named is Wolbachia pipientis. As to the kind of experiment: Anti-Wolbachia Cell-Based Screen. To be noted: 5 µM. The class given is functional. On the set-up: scale not given: in the data most compounds retested in dose-response had high values.
With `F[C@@H]1CN(Cc2ccccc2)C[C@@H]1OCc1nc2cnccc2[nH]1`, the “Percent Effect” value is on record as -3.935%.
Regarding `CC(C)CN1CCCC1c1ccc(C(=O)Nc2cccnc2)s1` (centres undefined), the “Percent Effect” value is 20.92%.
The figure for `Cc1cncc(C2CCCN(C(=O)c3cn(C)nc3C)C2)n1` (centres undefined) is 117.2%; for `Cc1noc(C)c1CN1CCC[C@]2(C[C@@H](Oc3ccccn3)CO2)C1.O=C(O)C(F)(F)F.O=C(O)C(F)(F)F` it is -19.05%.
Take `CCC(c1nc(C(C)C)nn1-c1ccncc1C)n1cccn1` (centres undefined): the “Percent Effect” value was found to be -1.289%.
The figure for `CCN1CC[C@@]2(C(=O)N3CCOCC3)CCN(C(=O)NC)CC[C@@H]12.O=C(O)C(F)(F)F` is -38.24%; for `Cc1cc(C(=O)NCc2ccnc(N(C)C)c2)c(C)o1` it is 4.439%; for `CCc1nc2n(n1)CC(NCc1cn(C)nc1-c1cccnc1)CC2` (centres undefined) it is -2.892%.
The figure for `CN1CCC2(COCCN(Cc3ccc4c(c3)OCO4)C2)C1.O=C(O)C(F)(F)F.O=C(O)C(F)(F)F` (centres undefined) is -6.126%; for `O=C(c1ccncc1)N1CC[C@@H](O)[C@@H](O)[C@H](N2CCC(F)(F)CC2)C1` it is 113.1%; for `CN(C)C(C(=O)N1CCC(CCO)CC1)c1ccccc1F` (centres undefined) it is -9.373%.
For the molecule `Cc1nc(C(C)(C)NCc2ncc(C(C)C)o2)sc1C`, the “Percent Effect” value is on record as 0.4552%.
The figure for `O=C1NCCCc2c1oc1ccc(O)c(CN3CCOCC3)c21` is 142.2%.
As to `NC(CC1CCCC1)c1ccc(Oc2ccccc2)cc1` (centres undefined), the “Percent Effect” value is -4.539%.
As for `O=C(N[C@@H]1CN(Cc2ccco2)[C@@H]2CCCO[C@@H]21)c1cscn1`, the figure is 106.9%.
Take `CN(CC1(CO)CCCC1)[C@@H]1c2ccccc2C2(CCNCC2)[C@H]1O`: the “Percent Effect” value is listed as 6.987%.
The figure for `O=C(O)C(F)(F)F.O=C(O)C(F)(F)F.c1csc(CN2Cc3nc(CN4CCCC4)oc3C2)c1` is 109.9%; for `CN(C)CCN1CCO[C@H]2CN(Cc3cnn(C)c3)C[C@H]21.O=C(O)C(F)(F)F.O=C(O)C(F)(F)F.O=C(O)C(F)(F)F` it is 2.67%.
As for `Cc1cccc(N2CCC3(CCCC(=O)N3)CC2)n1.O=C(O)C(F)(F)F`, the figure is -22.27%; as for `CN1C(=O)CCC12CCN(S(=O)(=O)c1ccccc1)CC2`, -37.9%; as for `COc1ccc(NC(C)C(=O)N2CCN(c3ccccc3)CC2)cn1` (centres undefined), 11.01%.
The figure for `Cn1cc(CN2CCO[C@H]3CN(Cc4ccsc4)C[C@H]32)cn1` is -4.934%; for `CN(C)CCC1CCCCN1Cc1cnn(C)c1C1CC1` (centres undefined) it is -0.7786%; for `COc1cccc(N2CCN(CC[C@H](O)c3ccccc3)CC2=O)c1` it is -29.06%.
`Cc1ccc(CN2CCn3c(CNC(=O)c4cccn4C)cnc3C2)s1.O=C(O)C(F)(F)F`: the “Percent Effect” value is recorded as 57.4%.
As for `CC(C(=O)N1CCC(Nc2cccnn2)CC1)n1cccn1` (centres undefined), the figure is 60.47%.
With `Cn1cc(C(=O)CC2CCCN2C(=O)c2cccc3ncccc23)cn1` (centres undefined), the “Percent Effect” value was 103.8%.
As for `Cc1ccc(C(=O)N2CCC3(CCCN(c4ncc(F)cn4)C3)C2)cn1.O=C(O)C(F)(F)F` (centres undefined), the figure is 104%.
As for `Cc1ccc(S(=O)(=O)N2C[C@H]3C[C@H](NC(=O)c4ccnn4C)[C@H]3C2)cc1`, the figure is -12.92%; as for `CCCn1ccnc1CN1CCC(Oc2ccc(Cl)cc2)(C(=O)O)CC1`, -1.396%; as for `O=C1N(C2CCCCC2)CCCC12CCN(S(=O)(=O)c1cccnc1)C2` (centres undefined), 14.14%.
As for `COCCCNC(=O)Cc1cc(-c2ccc3c(c2)OCO3)on1`, the figure is 2.22%; as for `Cc1ccc(CN(CCN(C)C)Cc2nc3ccccc3[nH]2)s1`, -0.2455%.
For `CNC(=O)C1CCC(NC(=O)N(C)Cc2c(C)noc2C)CC1` (centres undefined), the “Percent Effect” value is recorded as 3.279%.
As for `CCC(C)NC(=O)c1ccc(-c2ccco2)[nH]c1=O` (centres undefined), the figure is 3.717%; as for `CN(C)C(=O)CCC[S+]([O-])Cc1ccc(F)c(F)c1` (centres undefined), -13.45%.
On to `O=C(c1ccccc1)N1CCN(C2CCc3ccc(F)cc32)CC1` (centres undefined), for which the “Percent Effect” value is reported as -8.707%.
The figure for `CN(CC(=O)N1CCC(Cc2cccc(C(N)=O)c2)C1)C1CCCC1` (centres undefined) is -18.46%; for `O=C(C1=CCCC1)N1C[C@@H]2COC[C@]2(COCc2ccncc2)C1` it is 94.55%.
In the case of `CCCc1nc(CN2CCOC(CNc3cccnn3)C2)cs1` (centres undefined), the “Percent Effect” value was 6.887%.
With `CS(=O)(=O)N1C[C@H]2CCCN(Cc3nccs3)[C@H]2C1.O=C(O)C(F)(F)F`, the “Percent Effect” value is 1.749%.
The figure for `CC(=O)N(C)CC(=O)NC1(c2ccc(Cl)c(Cl)c2)CC1` is -1.911%; for `CC[C@H](C)[C@H](N)C(=O)Nc1nc(-c2cnc(N(C)C)nc2)cs1` it is 89.2%; for `Cc1cnn(CC2CCCN2CC(=O)NCc2ccccn2)c1` (centres undefined) it is 118.9%.
The figure for `CC1CN(C)c2ccccc2CN1C(=O)c1ccncc1` (centres undefined) is -3.17%; for `CC(C)CN(Cc1ccc(-n2cncn2)cc1)Cc1ccccn1` it is 111.5%.
The figure for `Cc1cc(Cc2ccccc2F)cc(C2CCCNC2)n1` (centres undefined) is 100.5%; for `O=C(c1ccco1)N1C(CN2CCOCC2)[C@]2(O)CC[C@H]1CC2` (some centres undefined) it is 107%.
`COc1ccc(SC(C)C(=O)N2CCC(C(=O)N3CCCC3)CC2)cc1` (centres undefined): the “Percent Effect” value is -0.009577%.
